# Measured values taken from publication PMC7862700, “An all-to-all approach to the identification of sequence-specific readers for epigenetic DNA modifications on cytosine”.
# What was measured:
# Experiment in all cases: DAPPL (digital affinity profiling via proximity ligation, sequencing); 10 mM Tris-HCl pH 7.5, 50 mM NaCl, 1 mM DTT, 4% glycerol, room temperature, 30 min; GST-TFs on glutathione beads, 16-mer random dsDNA library, 0.1% formaldehyde crosslink after washing; high values mean tight binding
# Conditions in all cases: protein: recombinant; tags: N-terminal GST; dsDNA, one strand shown
# [1] = biological target: T1, FLI1 (Homo sapiens, UniProt Q01543 1-452)
# T1 sequence: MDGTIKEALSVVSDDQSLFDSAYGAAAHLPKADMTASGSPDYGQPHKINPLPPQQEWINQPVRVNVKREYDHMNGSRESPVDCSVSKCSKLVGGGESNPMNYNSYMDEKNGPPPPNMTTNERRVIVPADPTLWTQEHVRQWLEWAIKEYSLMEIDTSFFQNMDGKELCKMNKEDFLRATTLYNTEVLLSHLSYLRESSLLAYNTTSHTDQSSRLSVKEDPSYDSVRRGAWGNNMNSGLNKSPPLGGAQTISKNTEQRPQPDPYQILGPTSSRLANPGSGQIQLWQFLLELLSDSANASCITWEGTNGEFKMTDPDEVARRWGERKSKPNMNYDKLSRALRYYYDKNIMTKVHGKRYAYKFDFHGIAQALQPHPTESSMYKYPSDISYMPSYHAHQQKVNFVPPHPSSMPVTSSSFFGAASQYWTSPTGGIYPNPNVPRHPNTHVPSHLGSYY
# Procedure, shortened: (§1)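 Human transcription factors carrying a GST fusion were produced in yeast, bound to glutathione beads, tagged with DNA barcodes and pooled together with a tag-only sample. Each pool was held with 200 nmole of a random double-stranded 16-mer DNA library in Tris/NaCl/DTT/glycerol buffer for 30 min at room temperature, then washed, crosslinked in 0.1% formaldehyde, proximity-ligated with BsaI/T4 ligase (1 h, 37 °C), PCR-amplified and sequenced on an Illumina NextSeq500. Binding signal is the read frequency of each hexamer for a given factor divided by its frequency in the tag-only sample.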
# [2] = biological target: T2, ELK1 (Homo sapiens, UniProt P19419 1-428)
# T2 sequence: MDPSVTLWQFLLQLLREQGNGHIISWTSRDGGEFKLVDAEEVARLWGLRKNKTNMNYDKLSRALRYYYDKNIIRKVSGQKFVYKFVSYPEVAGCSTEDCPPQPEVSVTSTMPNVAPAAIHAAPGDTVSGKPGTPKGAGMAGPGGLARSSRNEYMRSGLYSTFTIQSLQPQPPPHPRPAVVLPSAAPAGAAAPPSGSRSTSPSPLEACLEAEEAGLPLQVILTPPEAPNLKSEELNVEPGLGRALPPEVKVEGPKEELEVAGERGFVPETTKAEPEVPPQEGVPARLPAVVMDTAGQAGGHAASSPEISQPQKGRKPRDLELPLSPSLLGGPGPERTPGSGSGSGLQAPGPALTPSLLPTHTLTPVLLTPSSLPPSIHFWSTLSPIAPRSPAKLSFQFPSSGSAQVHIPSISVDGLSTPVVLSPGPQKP
# Procedure, shortened: as §1
# [3] = biological target: T3, GABPA (Homo sapiens, UniProt Q06546 1-454)
# T3 sequence: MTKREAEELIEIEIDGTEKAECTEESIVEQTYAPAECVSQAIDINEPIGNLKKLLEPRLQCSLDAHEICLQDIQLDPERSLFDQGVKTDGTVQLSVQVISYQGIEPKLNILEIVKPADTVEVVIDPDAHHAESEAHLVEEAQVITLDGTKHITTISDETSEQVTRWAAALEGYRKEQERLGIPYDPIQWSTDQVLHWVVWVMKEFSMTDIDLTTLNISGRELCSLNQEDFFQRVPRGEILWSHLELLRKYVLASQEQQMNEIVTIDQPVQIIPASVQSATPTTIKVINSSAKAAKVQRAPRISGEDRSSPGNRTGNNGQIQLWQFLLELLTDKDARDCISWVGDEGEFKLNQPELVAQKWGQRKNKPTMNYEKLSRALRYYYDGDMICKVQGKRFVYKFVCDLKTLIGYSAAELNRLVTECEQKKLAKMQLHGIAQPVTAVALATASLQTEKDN
# Procedure, shortened: as §1
# [4] = biological target: T4, ERG (Homo sapiens, UniProt P11308 1-479)
# T4 sequence: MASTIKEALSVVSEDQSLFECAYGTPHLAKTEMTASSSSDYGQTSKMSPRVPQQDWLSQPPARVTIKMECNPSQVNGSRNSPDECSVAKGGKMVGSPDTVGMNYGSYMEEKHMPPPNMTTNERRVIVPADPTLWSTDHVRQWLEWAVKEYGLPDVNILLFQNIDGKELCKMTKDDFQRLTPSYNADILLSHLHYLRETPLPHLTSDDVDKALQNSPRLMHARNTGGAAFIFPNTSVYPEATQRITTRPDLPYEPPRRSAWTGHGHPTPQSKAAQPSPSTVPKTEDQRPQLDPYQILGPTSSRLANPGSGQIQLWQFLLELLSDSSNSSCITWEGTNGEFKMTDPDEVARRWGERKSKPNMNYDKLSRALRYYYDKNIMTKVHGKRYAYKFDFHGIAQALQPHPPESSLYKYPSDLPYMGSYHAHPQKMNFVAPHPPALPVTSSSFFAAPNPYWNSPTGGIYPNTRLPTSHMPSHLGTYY
# Procedure, shortened: as §1
# [5] = biological target: ELF1 (Homo sapiens, UniProt P32519 1-619)
# Chain of ELF1 (P32519 whole entry): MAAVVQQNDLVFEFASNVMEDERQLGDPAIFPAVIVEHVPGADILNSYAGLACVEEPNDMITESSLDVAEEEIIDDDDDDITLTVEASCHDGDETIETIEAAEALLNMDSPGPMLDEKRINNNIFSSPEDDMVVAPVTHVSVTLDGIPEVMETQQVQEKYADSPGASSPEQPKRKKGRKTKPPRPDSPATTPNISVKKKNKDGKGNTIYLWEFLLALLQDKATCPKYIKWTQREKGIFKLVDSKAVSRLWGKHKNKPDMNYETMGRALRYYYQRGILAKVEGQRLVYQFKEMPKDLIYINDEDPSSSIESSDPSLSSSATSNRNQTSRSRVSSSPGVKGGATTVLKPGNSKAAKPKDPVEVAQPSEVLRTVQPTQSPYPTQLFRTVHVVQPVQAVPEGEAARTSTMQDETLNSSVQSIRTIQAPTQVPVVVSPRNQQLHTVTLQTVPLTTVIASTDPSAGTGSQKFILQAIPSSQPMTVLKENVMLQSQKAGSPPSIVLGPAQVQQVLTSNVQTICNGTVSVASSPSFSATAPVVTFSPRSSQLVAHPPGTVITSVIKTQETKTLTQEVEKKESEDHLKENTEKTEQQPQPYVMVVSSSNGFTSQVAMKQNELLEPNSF
# Procedure, shortened: as §1
# [6] = biological target: T5, EHF (Homo sapiens, UniProt Q9NZC4 1-300)
# T5 sequence: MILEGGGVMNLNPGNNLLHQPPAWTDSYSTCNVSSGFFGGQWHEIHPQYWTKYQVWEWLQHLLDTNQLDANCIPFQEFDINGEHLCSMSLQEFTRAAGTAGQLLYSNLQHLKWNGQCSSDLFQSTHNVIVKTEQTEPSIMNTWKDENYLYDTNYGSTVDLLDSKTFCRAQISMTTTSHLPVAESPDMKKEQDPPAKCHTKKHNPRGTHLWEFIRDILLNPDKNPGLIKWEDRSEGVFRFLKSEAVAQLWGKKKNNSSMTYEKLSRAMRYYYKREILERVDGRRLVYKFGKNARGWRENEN
# Procedure, shortened: as §1
# [7] = biological target: SPI1 (Homo sapiens, UniProt P17947 1-270)
# Procedure, shortened: as §1
# [8] = biological target: SPIB (Homo sapiens, UniProt Q01892 1-262)
# Chain of SPIB (Q01892 whole entry): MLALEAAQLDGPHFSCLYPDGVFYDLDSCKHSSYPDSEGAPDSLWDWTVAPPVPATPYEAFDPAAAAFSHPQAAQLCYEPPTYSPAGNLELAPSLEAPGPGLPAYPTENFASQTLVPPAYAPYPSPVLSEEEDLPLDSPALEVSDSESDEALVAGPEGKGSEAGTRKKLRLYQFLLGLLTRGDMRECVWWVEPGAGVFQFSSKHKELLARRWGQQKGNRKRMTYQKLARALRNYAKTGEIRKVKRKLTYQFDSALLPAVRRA
# Procedure, shortened: as §1
# [9] = biological target: T6, ELK3 (Homo sapiens, UniProt P41970 1-407)
# T6 sequence: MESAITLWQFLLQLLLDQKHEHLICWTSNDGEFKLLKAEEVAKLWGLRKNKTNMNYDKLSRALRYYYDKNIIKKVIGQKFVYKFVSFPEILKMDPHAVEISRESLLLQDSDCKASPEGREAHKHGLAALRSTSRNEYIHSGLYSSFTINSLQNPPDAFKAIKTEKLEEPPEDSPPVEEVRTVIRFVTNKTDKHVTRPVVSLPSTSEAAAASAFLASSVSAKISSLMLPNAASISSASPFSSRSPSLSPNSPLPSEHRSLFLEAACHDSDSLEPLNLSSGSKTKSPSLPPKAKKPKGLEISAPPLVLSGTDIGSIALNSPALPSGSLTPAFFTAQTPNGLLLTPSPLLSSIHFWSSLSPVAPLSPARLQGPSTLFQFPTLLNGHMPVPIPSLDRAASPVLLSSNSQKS
# Procedure, shortened: as §1
# [10] = biological target: T7, FEV (Homo sapiens, UniProt Q99581 1-238)
# T7 sequence: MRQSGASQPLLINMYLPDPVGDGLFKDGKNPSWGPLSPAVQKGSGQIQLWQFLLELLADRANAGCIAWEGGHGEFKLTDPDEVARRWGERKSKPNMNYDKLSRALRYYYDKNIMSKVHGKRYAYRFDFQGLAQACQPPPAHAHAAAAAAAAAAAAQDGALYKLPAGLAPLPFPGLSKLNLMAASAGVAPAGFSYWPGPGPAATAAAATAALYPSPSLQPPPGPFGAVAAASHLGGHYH
# Procedure, shortened: as §1
# [11] = biological target: ETV5 (Homo sapiens, UniProt P41161 1-510)
# Chain of ETV5 (P41161 whole entry): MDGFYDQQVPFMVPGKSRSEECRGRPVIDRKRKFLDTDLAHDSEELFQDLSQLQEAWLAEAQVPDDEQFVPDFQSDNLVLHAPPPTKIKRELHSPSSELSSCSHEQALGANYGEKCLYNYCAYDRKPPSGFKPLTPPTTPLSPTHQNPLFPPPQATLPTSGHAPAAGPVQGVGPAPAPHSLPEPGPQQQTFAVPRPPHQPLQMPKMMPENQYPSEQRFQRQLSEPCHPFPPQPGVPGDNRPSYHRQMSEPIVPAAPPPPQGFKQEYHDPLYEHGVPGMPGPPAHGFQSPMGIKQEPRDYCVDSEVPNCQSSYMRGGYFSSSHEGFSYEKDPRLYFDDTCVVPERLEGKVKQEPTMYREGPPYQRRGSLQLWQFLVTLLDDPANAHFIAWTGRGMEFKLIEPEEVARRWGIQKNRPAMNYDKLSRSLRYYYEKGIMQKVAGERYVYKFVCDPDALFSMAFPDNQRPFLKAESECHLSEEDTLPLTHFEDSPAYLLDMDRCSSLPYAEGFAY
# Procedure, shortened: as §1
# [12] = biological target: ELF4 (Homo sapiens, UniProt Q99607 1-663)
# Chain of ELF4 (Q99607 whole entry): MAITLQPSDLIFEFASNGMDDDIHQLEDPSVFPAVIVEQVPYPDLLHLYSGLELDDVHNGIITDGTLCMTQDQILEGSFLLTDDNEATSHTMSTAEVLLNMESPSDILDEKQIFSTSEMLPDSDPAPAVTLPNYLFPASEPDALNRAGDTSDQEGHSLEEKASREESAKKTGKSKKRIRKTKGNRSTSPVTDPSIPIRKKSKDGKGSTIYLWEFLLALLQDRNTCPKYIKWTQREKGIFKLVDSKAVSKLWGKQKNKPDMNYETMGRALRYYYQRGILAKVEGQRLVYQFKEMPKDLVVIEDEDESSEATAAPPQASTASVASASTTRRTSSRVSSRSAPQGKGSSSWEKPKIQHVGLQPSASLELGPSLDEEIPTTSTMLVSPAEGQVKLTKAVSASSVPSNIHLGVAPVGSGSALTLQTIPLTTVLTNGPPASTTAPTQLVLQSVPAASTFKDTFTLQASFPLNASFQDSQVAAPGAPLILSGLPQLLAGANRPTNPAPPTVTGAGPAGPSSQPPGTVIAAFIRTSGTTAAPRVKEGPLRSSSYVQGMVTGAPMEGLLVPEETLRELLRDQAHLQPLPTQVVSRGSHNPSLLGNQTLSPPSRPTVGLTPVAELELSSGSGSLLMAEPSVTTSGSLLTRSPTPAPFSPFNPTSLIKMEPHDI
# Procedure, shortened: as §1
# [13] = biological target: ETV1 (Homo sapiens, UniProt P50549 1-477)
# Chain of ETV1 (P50549 whole entry): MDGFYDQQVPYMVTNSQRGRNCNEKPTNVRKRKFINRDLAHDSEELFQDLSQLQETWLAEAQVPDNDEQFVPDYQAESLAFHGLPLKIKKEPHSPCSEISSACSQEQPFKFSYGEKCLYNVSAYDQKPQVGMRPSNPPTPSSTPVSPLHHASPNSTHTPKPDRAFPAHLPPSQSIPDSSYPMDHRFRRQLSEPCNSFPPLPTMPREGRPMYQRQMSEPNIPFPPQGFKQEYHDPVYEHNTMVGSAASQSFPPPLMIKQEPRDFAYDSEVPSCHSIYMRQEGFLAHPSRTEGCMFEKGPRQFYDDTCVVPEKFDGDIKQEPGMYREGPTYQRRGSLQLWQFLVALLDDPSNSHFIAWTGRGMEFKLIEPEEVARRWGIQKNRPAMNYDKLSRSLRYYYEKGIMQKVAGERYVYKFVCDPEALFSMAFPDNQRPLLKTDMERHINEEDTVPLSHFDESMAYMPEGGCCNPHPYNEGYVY
# Procedure, shortened: as §1
# [14] = biological target: T8, ERF (Homo sapiens, UniProt P50548 1-548)
# T8 sequence: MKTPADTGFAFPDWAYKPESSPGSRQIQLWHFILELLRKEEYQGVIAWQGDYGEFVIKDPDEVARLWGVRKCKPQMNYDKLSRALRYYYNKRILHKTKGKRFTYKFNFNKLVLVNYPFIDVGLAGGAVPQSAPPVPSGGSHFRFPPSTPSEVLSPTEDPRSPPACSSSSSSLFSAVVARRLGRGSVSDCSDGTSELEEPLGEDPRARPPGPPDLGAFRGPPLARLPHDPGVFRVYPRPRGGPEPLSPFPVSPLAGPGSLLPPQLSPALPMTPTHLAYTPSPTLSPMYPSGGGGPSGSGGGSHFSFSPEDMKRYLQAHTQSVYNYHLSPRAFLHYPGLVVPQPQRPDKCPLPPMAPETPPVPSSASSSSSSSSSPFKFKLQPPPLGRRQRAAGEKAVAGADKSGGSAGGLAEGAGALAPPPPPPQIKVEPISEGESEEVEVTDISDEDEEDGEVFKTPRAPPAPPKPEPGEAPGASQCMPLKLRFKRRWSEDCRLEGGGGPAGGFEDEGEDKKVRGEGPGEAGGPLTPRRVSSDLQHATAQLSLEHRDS
# Procedure, shortened: as §1
# [15] = biological target: T9, ETV3L (Homo sapiens, UniProt Q6ZN32 1-361)
# T9 sequence: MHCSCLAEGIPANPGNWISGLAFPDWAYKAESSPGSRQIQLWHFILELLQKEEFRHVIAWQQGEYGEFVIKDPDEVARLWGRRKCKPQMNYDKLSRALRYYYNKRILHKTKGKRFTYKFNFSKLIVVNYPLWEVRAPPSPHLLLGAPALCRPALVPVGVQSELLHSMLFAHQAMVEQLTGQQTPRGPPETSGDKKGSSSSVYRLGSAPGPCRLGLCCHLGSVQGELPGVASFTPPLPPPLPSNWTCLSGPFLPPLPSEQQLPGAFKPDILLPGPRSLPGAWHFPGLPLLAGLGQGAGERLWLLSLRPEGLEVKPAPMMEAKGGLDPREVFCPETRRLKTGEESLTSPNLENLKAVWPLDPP
# Procedure, shortened: as §1
# [16] = biological target: T10, ETS2 (Homo sapiens, UniProt P15036 1-469)
# T10 sequence: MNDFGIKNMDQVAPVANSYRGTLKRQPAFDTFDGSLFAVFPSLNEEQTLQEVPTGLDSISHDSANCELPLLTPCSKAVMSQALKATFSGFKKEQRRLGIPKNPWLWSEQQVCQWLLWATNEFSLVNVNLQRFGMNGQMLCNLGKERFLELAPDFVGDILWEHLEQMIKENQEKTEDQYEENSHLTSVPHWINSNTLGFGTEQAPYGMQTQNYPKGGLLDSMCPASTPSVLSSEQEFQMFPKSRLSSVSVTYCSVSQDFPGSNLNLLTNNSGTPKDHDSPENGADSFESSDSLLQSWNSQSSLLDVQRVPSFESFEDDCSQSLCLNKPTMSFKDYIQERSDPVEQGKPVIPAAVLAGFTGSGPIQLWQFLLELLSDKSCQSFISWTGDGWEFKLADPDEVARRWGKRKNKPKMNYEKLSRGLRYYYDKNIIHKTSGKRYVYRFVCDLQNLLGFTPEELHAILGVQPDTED
# Procedure, shortened: as §1
# [17] = biological target: T11, SPDEF (Homo sapiens, UniProt O95238 1-335)
# T11 sequence: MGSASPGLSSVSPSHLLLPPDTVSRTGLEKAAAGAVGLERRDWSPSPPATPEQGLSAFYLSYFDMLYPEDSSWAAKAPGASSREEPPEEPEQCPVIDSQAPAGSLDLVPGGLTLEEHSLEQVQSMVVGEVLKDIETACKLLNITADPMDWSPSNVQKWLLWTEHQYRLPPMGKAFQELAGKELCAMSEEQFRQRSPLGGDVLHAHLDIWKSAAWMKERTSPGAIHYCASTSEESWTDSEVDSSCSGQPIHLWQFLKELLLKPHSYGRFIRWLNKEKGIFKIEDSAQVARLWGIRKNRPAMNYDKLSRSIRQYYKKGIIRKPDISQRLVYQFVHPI
# Procedure, shortened: as §1
# [18] = biological target: T12, ETV3 (Homo sapiens, UniProt P41162-2 1-143)
# T12 sequence: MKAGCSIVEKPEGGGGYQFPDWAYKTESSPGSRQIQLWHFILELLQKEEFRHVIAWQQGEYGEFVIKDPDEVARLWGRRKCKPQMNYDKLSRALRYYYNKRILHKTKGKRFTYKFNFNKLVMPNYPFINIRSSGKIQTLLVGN
# Procedure, shortened: as §1
sequence,measurement,setting,value
GCAATT,binding signal,[1],"1.17 fold enrichment (6-mer frequency, TF over GST control)"
same,binding signal,[2],"1.15 fold enrichment (6-mer frequency, TF over GST control)"
same,binding signal,[3],"1.14 fold enrichment (6-mer frequency, TF over GST control)"
same,binding signal,[4],"1.02 fold enrichment (6-mer frequency, TF over GST control)"
same,binding signal,[5],"1.06 fold enrichment (6-mer frequency, TF over GST control)"
same,binding signal,[6],"1.09 fold enrichment (6-mer frequency, TF over GST control)"
same,binding signal,[7],"1.23 fold enrichment (6-mer frequency, TF over GST control)"
same,binding signal,[8],"1.21 fold enrichment (6-mer frequency, TF over GST control)"
same,binding signal,[9],"1.05 fold enrichment (6-mer frequency, TF over GST control)"
same,binding signal,[10],"1.14 fold enrichment (6-mer frequency, TF over GST control)"
same,binding signal,[11],"1.12 fold enrichment (6-mer frequency, TF over GST control)"
same,binding signal,[12],"1.12 fold enrichment (6-mer frequency, TF over GST control)"
same,binding signal,[13],"1.06 fold enrichment (6-mer frequency, TF over GST control)"
same,binding signal,[14],"1.2 fold enrichment (6-mer frequency, TF over GST control)"
same,binding signal,[15],"1.08 fold enrichment (6-mer frequency, TF over GST control)"
same,binding signal,[16],"1.09 fold enrichment (6-mer frequency, TF over GST control)"
same,binding signal,[17],"1.06 fold enrichment (6-mer frequency, TF over GST control)"
same,binding signal,[18],"1.18 fold enrichment (6-mer frequency, TF over GST control)"
